Structures are written as SMILES. A number with no mark means an inactive call.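 Rule for the calls: active = viability loss from added drug above about 55%, and viability with drug at most 40%, in both replicates (limit read from the data, passing the limit was not always enough); inconclusive = both conditions met in only one replicate; inactive = neither replicate meets both conditions.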

This test can be described thus: reversal of MRP1-mediated doxorubicin resistance, pilot screen, H69AR cells, doxorubicin co-treatment (AID 601). The note with it: H69AR cells + 2 uM doxorubicin, CellTiter-Glo, 72 h; at 10 µM; active compounds read high.
For `Cc1ccc(C)c(SCC(=O)Nc2nnc(-c3ccccc3)o2)c1`, the differential viability (reversal) was -0.675%.

As to `Cc1ccccc1CN1CCN(C(=O)c2cccc(F)c2)CC1`, the differential viability (reversal) is 4.51%.

For `Cc1cc(NCCCn2ccnc2)n2c(nc3ccccc32)c1C#N`, the differential viability (reversal) is 7.14%.

Take `CCOC(=O)C1CCN(C(=O)CN(Cc2ccccc2)S(C)(=O)=O)CC1`: the differential viability (reversal) was -1.19%.

Take `COc1ccc(CCNC(=O)c2nc3ncccn3n2)cc1OC`: the differential viability (reversal) is 7.66%.

For `CCOC(=O)N1CCN(C(=O)Nc2ccc(Cl)cc2)CC1`, the differential viability (reversal) is 14.8%.

Consider `O=C(CN1C(=O)COc2ccccc21)NCCCN1CCN(Cc2ccccc2)CC1`, for which the differential viability (reversal) is 2.35%.

In the case of `O=C(O)C1CC(=O)N(c2ccc(OCc3c(F)cccc3Cl)cc2)C1` (stereo unspecified), the differential viability (reversal) is 4.8%.

On to `COC(=O)C1(C(=O)OC)Sc2ccccc2C1=O`, for which the differential viability (reversal) was 10.6%.

Take `CCOc1ccccc1OCCn1nnc2ccccc21`: the differential viability (reversal) was 18.4%.

Turning to `Cc1nn(-c2ccccc2)c(Cl)c1C1C(C#N)=C(N)OC2=C1C(=O)CC(C)(C)C2` (stereo unspecified), the differential viability (reversal) is -72.2%.

With `COc1ccc(S(=O)(=O)NCc2ccco2)cc1-c1nnc2c3ccccc3c(C)nn12`, the differential viability (reversal) is -10.3%.

Take `O=S(=O)(c1ccccc1)N1CCSC1c1ccco1` (stereo unspecified): the differential viability (reversal) was -15.6%.

For `CCNc1ccc2c(Cl)cc(=O)oc2c1`, the differential viability (reversal) was 5.29%.

Turning to `COc1ccccc1-c1ccc(Nc2cccc(C(C)=O)c2)nn1`, the differential viability (reversal) was 15.8%.

Consider `O=C(NC1CCCCC1)C(c1ccc(Cl)cc1)N(C(=O)c1cnccn1)c1ccc2c(c1)OCO2` (stereo unspecified), for which the differential viability (reversal) was 4.39%.
